For the assay, the target named is AMP-activated protein kinase, AMPK (Homo sapiens) (UniProt P54646+O43741+P54619+Q9UGJ0+Q9Y478+Q13131+Q9UGI9). Put plainly: AMP-dependent Kinase enzyme assay. An in vitro enzyme assay that detects ADP turnover that is directly proportional to AMPK activity. This uses naive AMPK that is activated during the assay with MK-8722. In kind it is functional. Details: scale not given: direction of the effect not stated beside the values. As to conditions: 30 µM.
In the case of `O=C(COc1ccc(Cl)cc1)NCc1nncn1C1CC1`, the Percent Effect is -8.68%.

As for `CCOc1ccccc1-n1c(C2CCC2)n[nH]c1=O`, the Percent Effect stood at 13.5%.

For the compound `Cc1nc[nH]c1CN(C)Cc1cnn(-c2ccc(F)cc2)c1`, the Percent Effect turned out to be 10.8%.

With `CCc1cc(NC(CCO)c2ccc(OC)cc2)n2nccc2n1` (centres undefined), the Percent Effect was 2.19%.

As to `CC(Oc1ccc2c(c1)OCO2)C(=O)N1CCC(N2CCOCC2)CC1` (centres undefined), the Percent Effect is -2.63%.

As for `CCS(=O)(=O)N1Cc2ccccc2CC1C(=O)OCc1cc(C)no1` (centres undefined), the Percent Effect is 5.87%.

Consider `C=C(C)COc1cccc(CNCc2nc3ccccc3c(=O)[nH]2)c1`, for which the Percent Effect amounted to 1.56%.

With `CN1C[C@H](c2ccccc2)[C@H]2CN(C(=O)Cc3ccc(O)cc3)CC[C@H]21`, the Percent Effect is 4.46%.

Consider `CCn1ncnc1C(C)Nc1cc(C2CC2)ncn1` (centres undefined), for which the Percent Effect worked out at 3.16%.

Consider `Cn1ncc2c1CCCC2NCc1ccc(OCc2cccnc2)cc1` (centres undefined), for which the Percent Effect stood at 2.53%.

With `CN(Cc1cccc(OC(F)(F)F)c1)Cc1cnn(C)c1`, the Percent Effect was -4.15%.

For `Cc1cc(CN2CCC(c3cc(Cc4ccccc4)n[nH]3)CC2)[nH]n1`, the Percent Effect is -6.49%.

On to `COCCc1noc(CN2CCN(c3ccc(OC)cc3)C(=O)C2C)n1` (centres undefined), for which the Percent Effect worked out at 4.12%.

For `Cc1nc(CCN(C)C(=O)CN2CCCCCC2)no1`, the Percent Effect came to 1.14%.

In the case of `COc1cccc(CNC(=O)C(C)N2CC(n3nc(C)cc3C)C2)c1` (centres undefined), the Percent Effect was 0.116%.

As to `CCN(Cc1ccoc1)c1ncc(S(N)(=O)=O)s1`, the Percent Effect is -1.73%.

Take `CCN(Cc1cnc(C)cn1)C1CCN(c2ccccc2)C1=O` (centres undefined): the Percent Effect is -4.52%.

Take `O=C(CN1CC(c2ccccc2)CC1=O)N1CCC(c2ncc[nH]2)CC1` (centres undefined): the Percent Effect was determined as 2.5%.

In the case of `CC(C)c1cc(NC(=O)Cn2cnc3ccccc3c2=O)[nH]n1`, the Percent Effect was determined as 6.52%.

Turning to `Cc1cn2c(n1)C(CNCc1cnn3ccccc13)CCC2` (centres undefined), the Percent Effect is -1.25%.

On to `Cc1ccc(C(=O)NCc2ccnc(C3CCCOC3)n2)s1` (centres undefined), for which the Percent Effect is 7.88%.

For `CC(C(N)=O)N1CCN(c2ncc(Cl)cn2)CC1` (centres undefined), the Percent Effect is -1.99%.

With `Cn1ccc(N2CCCC(NC(=O)c3ccc(Cl)o3)C2=O)n1` (centres undefined), the Percent Effect came to 3.82%.

`CC(=O)N1CC(C(=O)NC(C)c2cnn(C)c2C)C1` (centres undefined): the Percent Effect worked out at 8.59%.

Take `Cc1nc(CC(C)C)cc(C(=O)N2C[C@@H](N(C)C)[C@H](C(C)C)C2)n1`: the Percent Effect is -4.31%.

On to `Cc1nc(-c2ccnn2C)cc(C2CCCN(S(C)(=O)=O)C2)n1` (centres undefined), for which the Percent Effect worked out at 13.9%.

As to `O=C(Nc1cccc(C(=O)OCC2CCCN2)c1)c1ccoc1` (centres undefined), the Percent Effect came to 0.474%.

As to `Cc1n[nH]c(C)c1CCc1n[nH]c(=O)n1Cc1cccs1`, the Percent Effect was -7.17%.

Take `COc1ccc(OC)c(S(=O)(=O)NC(=O)C(C)OC)c1` (centres undefined): the Percent Effect was -3.05%.

With `COCC1CCN(c2ccnc3ccsc23)C1` (centres undefined), the Percent Effect was 4.92%.

With `CC(NC(=O)C(C)(C)C)c1cc(O)nc(-c2cccnc2)n1` (centres undefined), the Percent Effect came to 6.37%.

For the compound `COc1ccc(CN2C[C@@H]3CC[C@H](C2)N(S(C)(=O)=O)C3)cc1`, the Percent Effect amounted to 12.6%.

For the compound `CS(=O)(=O)N1CCC(CNc2c(Cl)cccc2C#N)CC1`, the Percent Effect turned out to be 7.5%.

On to `CN1CC(C(=O)NCCc2ccc(Br)cc2F)CC1=O` (centres undefined), for which the Percent Effect stood at 7.63%.

On to `CC(C)c1ccc(/C=C/CC(=O)NC2CCN(C(N)=O)CC2)cc1`, for which the Percent Effect is -2.39%.

Take `CS(=O)(=O)CCC(=O)Nc1ccsc1`: the Percent Effect was -6.46%.

As for `O=C(c1cnco1)N1CCC(Cc2cccc3ncccc23)CC1`, the Percent Effect is 5.42%.

With `Cc1nnc(C(C)N2CCCN(Cc3noc(C4CC4)n3)CC2)o1` (centres undefined), the Percent Effect is -4.62%.

As for `CN(CCc1noc(C2CC2)n1)C(=O)CN1C(=O)COc2ccccc21`, the Percent Effect is -1.86%.

(Values after ChEMBL document CHEMBL3988442, “University of Dundee, Small-Polar-MMV Screening Library” (2021).)
